The record followed here is PubChem BioAssay (EPA / NIEHS).

Values joined by “and” are separate entries in the source; they are usually repeats but may differ in a detail not shown here. Equal values may be shown once. Records with an inconclusive call do not appear. Some structures have more than one record in an assay (separate samples or runs), and their calls can disagree. Active and inactive are the calls of the source. How the source made its calls: active means hit-call score of the fitted dose curve at least 0.9, where 1 is the maximum; inconclusive means response in the unintended direction; inactive means score below 0.9.

Sequence of human Retinoid X Receptor beta (RXRb), RXRB (gene 6257) (P28702 whole entry, looked up): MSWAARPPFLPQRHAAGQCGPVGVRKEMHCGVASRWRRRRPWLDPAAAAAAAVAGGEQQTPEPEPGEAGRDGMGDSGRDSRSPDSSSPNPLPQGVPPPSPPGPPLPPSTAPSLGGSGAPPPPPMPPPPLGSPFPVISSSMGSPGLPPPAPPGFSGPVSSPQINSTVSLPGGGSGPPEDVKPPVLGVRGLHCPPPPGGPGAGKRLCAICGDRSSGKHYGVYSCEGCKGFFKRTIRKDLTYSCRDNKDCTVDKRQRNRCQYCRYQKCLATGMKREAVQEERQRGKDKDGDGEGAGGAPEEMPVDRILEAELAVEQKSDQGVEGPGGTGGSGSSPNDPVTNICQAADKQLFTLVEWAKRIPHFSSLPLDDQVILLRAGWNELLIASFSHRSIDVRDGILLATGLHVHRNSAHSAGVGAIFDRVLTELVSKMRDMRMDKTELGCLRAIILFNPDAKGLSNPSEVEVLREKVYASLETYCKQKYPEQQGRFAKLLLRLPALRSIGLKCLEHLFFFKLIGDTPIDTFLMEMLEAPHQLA

This assay deals with human Retinoid X Receptor beta (RXRb), RXRB (gene 6257) (UniProt P28702). Description: ATG_RXRb_TRANS: Attagene TRANS-FACTORIAL HepG2 Assay for human Retinoid X Receptor beta (RXRb) (AID 2283013). As to the method:
ATG_TRANS is a cell-based, multiplexed-readout assay that uses HepG2, a human liver cell line, with measurements taken at 24 hours after chemical dosing in a 24-well plate.ATG_RXRb_TRANS is one of 30 assay component(s) measured or calculated from the ATG_TRANS assay. It is designed to make measurements of mRNA induction, a form of inducible reporter, as detected with fluorescence intensity signals by Reverse transcription polymerase chain reaction (RT-PCR) and Capillary electrophoresis technology.Data from the assay component ATG_RXRb_TRANS was analyzed into 1 assay endpoint. This assay endpoint, ATG_RXRb_TRANS, was analyzed in the positive analysis fitting direction relative to DMSO as the negative control and baseline of activity. Using a type of inducible reporter, measures of mRNA for gain-of-signal activity can be used to understand the reporter gene at the transcription factor-level as they relate to the gene RXRB. Furthermore, this assay endpoint can be referred to as a primary readout, because this assay has produced multiple assay endpoints where this one serves a reporter gene function. To generalize the intended target to other relatable targets, this assay endpoint is annotated to the nuclear receptor intended target family, where the subfamily is non-steroidal.
Human liver HepG2 cells are transiently transfected with multiple reporter transcription units (MRTUs) in 6-well plates using FuGene 6 reagent (Roche; 3 ml FuGene/1 mg DNA). The MRTU constructs are regulated by a cis-regulating element (promoter). […] A major difference between the CIS and TRANS system is that in CIS activities of endogenous TFs are measured, whereas the TRANS assay evaluates changes in activities of exogenous, chimeric NR-Gal4 proteins. […] At the end of 24 hour incubation, total RNA was isolated using TriZol reagent (Invitrogen). The isolated RNA is then reverse-transcribed using oligo(dT) primer and Mo-MLV reverse transcriptase (Invitrogen) with DNAse I (Ambion) treatment for 30 min. The one-tenth of the produced cDNA was amplified by PCR using Taq DNA polymerase (Invitrogen) and two reporter sequence-specific primers. The PCR products were fluorescently labeled by primer extension with 6-arboxyfluorescein (6-FAM) 5'-labeled reporter sequence-specific primer (2 min at 95 C, 20 s at 68 C and 10 min at 72 C) and these products were digested with 5U of HpaI (New England Biolabs) for 2h at 37 C. The fragments were purified using Qiaquick PCR columns (Qiagen), analyzed on an ABI 3130xL genetic analyzer (Applied Biosystems) with peak positions identified by using a set of X-rhodamine (ROX)-labeled MapMarker1000 molecular weight standards (BioVentures). The raw capillary electrophoresis data was processed using Attagraph software (Attagene).
As for `CCCCc1ccc2ccccc2c1S(=O)(=O)O`, the AC50 was 77.1 µM (active).
For the compound `C=CC(=O)OCCC(F)(F)C(F)(F)C(F)(F)C(F)(F)C(F)(F)C(F)(F)C(F)(F)C(F)(F)F`, the compound was classed as inactive.
`CN(C)c1ccc(C(=C2C=CC(=[N+](C)C)C=C2)c2ccccc2)cc1`: the compound was called inactive and the AC50 is 1.36 µM (active).
On to `COCC1CCC(CO)CC1` (stereo not given), for which the compound was called inactive.
Regarding `CCCCCCCCCCCC(=O)O`, the compound was classed as inactive.
Regarding `CCOC(C)=O`, the concentration at half-maximal activity (AC50) was 26.6 µM (active) and the compound was classed as inactive.
Consider `Cc1cccc2c1ccc1ccccc12`, for which the AC50 was 22.6 µM (active).
With `CCOC(OCC)C(=O)c1ccccc1`, the compound was called inactive.
As for `O=C(Nc1ccc(Cl)c(Cl)c1)c1cc(Cl)cc(Cl)c1O`, the compound was called inactive.
`CNNCc1ccc(C(=O)NC(C)C)cc1`: the compound was called inactive.
With `Cc1ccc2ccc3ccc(C)cc3c2c1`, the AC50 was 12.9 µM (active).
Take `CS(=O)(=O)c1ccc([C@@H](CC2CCCC2)C(=O)Nc2cnccn2)cc1Cl`: the outcome was inactive.
In the case of `CCc1ccccc1O`, the compound was classed as inactive.
On the same count and under the same terms, for `CCC1CO1` (stereo not given) the value was “inactive”; for `Clc1ccc2c(Cl)ccnc2c1`, “inactive”; for `Cc1ccccc1OCC(=O)O`, “inactive”.
As to `C=COC(=O)C(C)(C)CCCCCC`, the AC50 was 62 µM (active).
In the case of `NC(=NCCCCCCN=C(N)/N=C(\N)Nc1ccc(Cl)cc1)/N=C(\N)Nc1ccc(Cl)cc1`, the outcome was inactive.
Turning to `O=c1cc(-c2ccccc2)oc2ccc3ccccc3c12`, the compound was called inactive.
On the same count and under the same terms, in the case of `FC(F)(F)N1C(F)(F)C(F)(F)OC(F)(F)C1(F)F` it was “inactive”; in that of `FC(OC(F)(F)C(F)(F)C(F)(F)F)C(F)(F)F` (stereo not given), “inactive”.
Same read-out and setting: in the case of `Nc1ccc(O)c(C(=O)O)c1` it was “inactive”; in that of `CC1CNCC(C)O1` (stereo not given), “inactive”; in that of `CCCCCCCCC1CCC(=O)O1` (stereo not given), “inactive”.
The same measure, in the same setting: for `C[C@]12CC[C@@H]3c4ccc(O)cc4CC[C@H]3[C@@H]1C[C@@H](O)[C@@H]2O` the value was “inactive”; for `O=C(O)C(=O)O`, “inactive”.
Consider `CCC(C)c1nccnc1OC` (stereo not given), for which the result was inactive.
Consider `CC(C)(C)c1ccc(O)c(O)c1`, for which the result was inactive; the AC50 was 38.8 µM (active) and 44.5 µM (active) and 27.8 µM (active).
Consider `O=P(O)(O)CCC(F)(F)C(F)(F)C(F)(F)C(F)(F)C(F)(F)C(F)(F)C(F)(F)C(F)(F)F`, for which the outcome was inactive.
In the case of `C=CC(C)(CCC=C(C)C)OC(C)=O` (stereo not given), the compound was called inactive.
As to `O=CC(F)(F)C(F)(F)C(F)(F)C(F)F`, the compound was called inactive.
As to `c1cnc2c(c1)ccc1cccnc12`, the outcome was inactive.
The same measure, in the same setting: in the case of `C=CCOCC(CO)(CO)CO` it was “inactive”.
The same measure, in the same setting: in the case of `Cc1cncc(C)c1` it was “inactive”.
Take `CCOC=O`: the half-maximal activity concentration (AC50) was 6.71 µM (active).
In the case of `Cc1ccc(C(=O)c2ccccc2)cc1`, the AC50 was 75.9 µM (active).
Consider `O=C1Cc2ccccc2N1c1c(Cl)cccc1Cl`, for which the compound was called inactive.

For orientation: AC50 means the concentration giving half of the maximal activity seen.
